# According to PubChem BioAssay:
# Values without a mark were called inactive. The source made the active and inactive calls.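 Rule for the calls: active = growth inhibition above 50% at the single 2 µM test dose, taken to imply half-maximal potency below 2 µM; inactive = the rest.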
# Experiment: antimalarial activity against Dd2 strain (AID 2302);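 note: 0% = DMSO untreated growth and 100% = chloroquine plus artemisinin killed control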
# Conditions: P. falciparum Dd2 in RBCs, LDH growth readout, 72 h; at 2 µM; active compounds read high
row,Compound,growth inhibition
1,CS(=O)(=O)c1ccc(CCNCc2ccc(-c3ccc(CN(C(=O)C4CCCC4)C4CCN(Cc5ccccc5)CC4)cc3)nc2)cc1,20%
2,CCN(CC)CCNC(=O)c1ccc(NC(=O)c2cc3c(C)nn(-c4ccc(Cl)cc4)c3s2)cc1,78% (active)
3,O=C1COC2(CN1CC1CCN(Cc3ccc(O)c(Cl)c3)C1)c1ccccc1-c1ccccc12 (stereo not drawn),50% (active)
4,CCOC(=O)c1cn(CC)c2cc(O[C@H]3CCN(C(=O)OC(C)(C)C)C3)ccc2c1=O,75% (active)
5,O=C(c1ccc(OCCn2ccnc2)cc1)N1CCC(c2ccc(Br)cc2)C1 (stereo not drawn),99% (active)
6,Cn1nccc1C(=O)NCCNCc1ccc(-c2ccc(-c3nc4ccccc4[nH]3)s2)cc1,97% (active)
7,CN1CCN(CCCN(Cc2cccc(-c3ccc(CNCc4ccc5c(c4)OCO5)cc3)c2)C(=O)Nc2ccccc2)CC1,69% (active)
8,Cc1cccc(S(=O)(=O)Nc2cccc(CCN3CCC(N4CCCCC4)CC3)c2)c1,13%
9,COc1cccc(-c2nn(C)c3sc(C(=O)NCCN(C)Cc4ccccc4)cc23)c1,26%
10,Cc1cnc(CS(=O)c2nc3ccc(C(F)(F)F)cc3[nH]2)cc1OCc1ccccc1 (stereo not drawn),76% (active)
11,Cc1cccc(CNc2nc(C)cc(N[C@@H](Cc3ccccc3)C(=O)NCCc3ccccc3)n2)c1,85% (active)
12,CCc1ccc(CNCC(CCNc2cc(=O)c3ccccc3[nH]2)NCc2cc(Br)cc(Br)c2)o1 (stereo not drawn),92% (active)
13,Cc1ccc(Cc2cnc(NCCSCc3ccc(CN(C)C)s3)[nH]c2=O)cn1,-5%
